Measured values taken from the supplement of paper PMC3334620.
The full ranking holds about 33,000 sequences; the median of “E-score (-0.5 to 0.5)” is about -0.021, and the highest 2% start at about 0.32. What follows is part of a selection rich in the highest values, with near analogues and random picks from the rest.

The sequences below were run against T1, Zap1 (UniProt P47043) (assay: PBM E-score (8-mer binding enrichment) (E-score (-0.5 to 0.5)); higher = stronger / more preferred TF binding). Conditions: protein concentration: 200 nM; construct: GST-full length.
T1 sequence: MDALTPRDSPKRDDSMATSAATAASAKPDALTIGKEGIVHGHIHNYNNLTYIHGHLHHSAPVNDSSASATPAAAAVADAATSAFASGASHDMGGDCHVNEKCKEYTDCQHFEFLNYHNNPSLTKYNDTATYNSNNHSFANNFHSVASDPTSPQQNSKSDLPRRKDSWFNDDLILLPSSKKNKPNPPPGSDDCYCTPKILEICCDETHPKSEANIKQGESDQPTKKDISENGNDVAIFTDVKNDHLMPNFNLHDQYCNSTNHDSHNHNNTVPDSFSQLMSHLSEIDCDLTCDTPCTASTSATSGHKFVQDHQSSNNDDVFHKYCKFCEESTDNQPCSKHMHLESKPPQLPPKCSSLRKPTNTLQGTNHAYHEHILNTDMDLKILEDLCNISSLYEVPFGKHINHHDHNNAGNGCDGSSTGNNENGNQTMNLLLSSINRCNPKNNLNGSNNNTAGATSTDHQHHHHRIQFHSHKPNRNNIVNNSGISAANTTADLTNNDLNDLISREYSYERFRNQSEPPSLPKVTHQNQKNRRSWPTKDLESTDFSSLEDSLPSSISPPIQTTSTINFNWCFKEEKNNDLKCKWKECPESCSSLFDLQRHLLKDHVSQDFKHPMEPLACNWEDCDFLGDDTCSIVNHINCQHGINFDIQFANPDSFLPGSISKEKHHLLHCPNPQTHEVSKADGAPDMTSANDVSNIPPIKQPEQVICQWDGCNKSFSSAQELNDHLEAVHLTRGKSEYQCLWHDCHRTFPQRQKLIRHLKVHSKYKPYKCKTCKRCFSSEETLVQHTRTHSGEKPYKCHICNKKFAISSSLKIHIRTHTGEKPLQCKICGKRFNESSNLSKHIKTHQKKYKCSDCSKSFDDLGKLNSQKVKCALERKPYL
In short: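 Detection of bound protein used fluorescent anti-GST, with scans normalised by masliner. The proteins were GST-tagged yeast transcription factors applied at about 100-200 nM to universal all-10-mer Agilent arrays made double-stranded by primer extension. Each ungapped eight-base word, pooled with its reverse complement, was scored with an E-score from the Universal PBM Analysis Suite.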

Sequence | PBM E-score
AGTAGTTA | 0.11
AGGTCTGA | -0.0295
AACTACCG | 0.179
CTTATATA | 0.27
AAACTTAT | 0.19
AAATGGAG | -0.132
CCGGTTAC | 0.398
ACCTTGGG | 0.327
CAGGGTAG | 0.306
ACAAGTCC | -0.0469
AAACTTGG | 0.124
AGAACCTG | 0.0538
ATGGATTG | -0.0434
GATTCTAA | -0.0858
GAGCTATA | -0.233
AACCCATT | 0.276
GGGGTGAC | 0.337
CTGGTGAC | -0.0173
CAGGTCAC | 0.195
AAAGGGCA | -0.0435
CAAATTCC | -0.00509
GGGCTTAA | -0.0211
CGACCTCA | 0.081
CGTTGCGA | -0.126
GTCCTCTA | -0.0992

Sequence | PBM E-score
ACCCTTAA | 0.443
CCATGACG | 0.0693
AGTTAGTA | -0.00813
CAACCTTG | 0.332
CGCGATGA | 0.181
ACCCTCCC | 0.339
AGGTTAAC | 0.405
ATTGTGAC | 0.159
CGTTATCA | 0.0155
GCTTCCGA | -0.0201
ACCCCTAC | 0.293
AACCGCGA | 0.367
CAGTACTA | 0.164
CACATAGC | -0.136
ACCTCGTC | 0.0929
GCGCTATA | -0.105
CTAACCGA | -0.035
CAAGGAGC | -0.24
CTTAACCA | 0.376
CGACAACA | 0.0946
ACCTACCA | 0.126
AAATACCC | 0.328
AAATGGTC | 0.207
GCAACCCA | 0.294
TACAGCCA | -0.0777

Sequence | PBM E-score
CGGTACAC | 0.0303
CGCTACCC | 0.302
ATGGAGCC | -0.222
AGACAAAC | -0.0937
AGCCTTGC | -0.257
ATACCCTG | 0.306
CATACCCC | 0.348
GGTTTTAC | 0.108
ACCCTCGG | 0.329
CCAGAGTC | 0.0266
CGTACCCA | -0.0471
CGGGGTAA | 0.299
CCCCCAAA | -0.22
CCAAAACC | 0.331
CATCTCTC | -0.0882
GGGGTTAA | 0.403
AGATAGCG | -0.163
AGCAATGG | -0.133
AGGGTCCC | 0.32
CGTCATGA | 0.0742
TGGTTACA | 0.395
CCAGTGTA | -0.00071
ACATACCG | -0.00488
AACCTCAA | 0.263
CCCTAAGG | 0.402

Sequence | PBM E-score
AAACCAAA | 0.254
ATCAACAT | 0.00735
CCACAAGC | 0.0428
AAGCCTGC | -0.182
ATCTGTCC | -0.318
CACGGGGA | -0.219
GAAGTGGC | -0.106
ACCCTCAT | 0.267
CACTGGCG | -0.0169
GGTCACGA | 0.391
CTACCTTA | 0.327
GCGGTAGC | 0.0107
ATAGGGTG | 0.214
CTAACCCC | 0.178
AACGGGTA | 0.375
ACCCTACA | 0.419
TACCACAA | 0.359
ATCCTGAG | -0.0542
AGATCAGA | -0.0903
CGGTTAAA | 0.328
ACTCAGAG | 0.11
CGGGTGAC | 0.167
AGTCTAGA | -0.295
CAGATTAA | 0.118
AACCCCTG | 0.347

Sequence | PBM E-score
AAGCTATT | -0.138
AGCCCTAA | -0.00909
CGTAACCA | 0.441
ATGAGCAA | -0.0417
CGTCTCTA | -0.19
GATCGTAC | -0.069
CAACTAAG | -0.00117
GGCCTTTA | 0.114
AGCTGTAG | -0.0501
ATTCTCTG | -0.159
CTGCCAGA | -0.0969
ACTACCCA | 0.291
AACTAAGG | 0.017
CAGGTACA | 0.101
CAATAACC | 0.468
GCCTTACC | 0.0234
CGATAGAG | -0.236
GGCCTTCA | 0.167
AGCATTTG | -0.00877
GGCAGACC | -0.192
AAGGGGGA | -0.245
GTACCCTA | 0.413
GGCTCAAA | -0.176
CCTTTCTA | 0.121
TTACACAA | 0.21

Sequence | PBM E-score
GCCGCACC | 0.0244
AGCGATGG | -0.195
CTGGTAAG | 0.055
GAGGGGTA | 0.245
ACTATCGC | -0.0428
GGGTCACA | 0.398
ATTACCTG | 0.149
ATTGCCTG | -0.0833
AAGTATGT | -0.00136
AAATCACT | 0.0213
AACCAAAA | 0.364
CAGACAGG | -0.0636
CTTGACCA | 0.147
CGGTTACC | 0.444
CATTCTAG | -0.0521
AAGACCCA | 0.142
GCCCTCTA | -0.245
AAGTTGAT | -0.14
AAAAACCC | 0.196
AACCCTAG | 0.408
CACCGCGA | 0.0268
CCCCTAAC | 0.232
CGGAACTA | 0.141
CCGGCCTC | -0.0295
ACAAGGGG | -0.128

Sequence | PBM E-score
ACCTAGGG | 0.119
ATTATTTA | 0.234
AACCACCA | 0.273
GCAGGTTA | 0.335
CATAGCTA | -0.113
ACGACTCG | -0.134
AGATATCT | 0.0317
CTCCACGC | -0.241
AAACCCTT | 0.272
AACAACCA | 0.319
ACTGGGAG | -0.25
ACCTTGAT | 0.325
AGTGGTTG | 0.312
GAAAAGAC | 0.0296
ACCTGAAT | 0.136
TCACGCAA | 0.0552
GCCCAGAA | -0.0621
CTCACGAG | 0.0376
AACGTACT | 0.0257
AAACTTCT | 0.0376
CCTTAAGC | 0.0365
AATGACGT | -0.0682
CGGTAACA | 0.253
